Where “and” joins values, the source holds several entries; their conditions need not be identical. Identical values can stand only once. Hit rate of the full screen: of about 310,000 compounds, about 1,200 (0.39%) were called active. The list is a sample of the results. Results with a measured potency or affinity are listed apart. Values without a mark were called inactive. The rule behind the calls is not given here.

Results on 98 compounds are retold here after PubChem BioAssay AID1903 (Southern Research Specialized Biocontainment Screening …, 2009).

The assay deals with Large T antigen (Simian virus 40) (UniProt P03070). Kind of assay: TAg ATPase/helicase activity blockers – biochemical (AID 1903). The conditions noted are these: SV40 large T antigen ATPase/helicase inhibition assay; at 20 µM; stronger effect = higher value.
Sequence of Large T antigen (Simian virus 40) (P03070 whole entry, looked up): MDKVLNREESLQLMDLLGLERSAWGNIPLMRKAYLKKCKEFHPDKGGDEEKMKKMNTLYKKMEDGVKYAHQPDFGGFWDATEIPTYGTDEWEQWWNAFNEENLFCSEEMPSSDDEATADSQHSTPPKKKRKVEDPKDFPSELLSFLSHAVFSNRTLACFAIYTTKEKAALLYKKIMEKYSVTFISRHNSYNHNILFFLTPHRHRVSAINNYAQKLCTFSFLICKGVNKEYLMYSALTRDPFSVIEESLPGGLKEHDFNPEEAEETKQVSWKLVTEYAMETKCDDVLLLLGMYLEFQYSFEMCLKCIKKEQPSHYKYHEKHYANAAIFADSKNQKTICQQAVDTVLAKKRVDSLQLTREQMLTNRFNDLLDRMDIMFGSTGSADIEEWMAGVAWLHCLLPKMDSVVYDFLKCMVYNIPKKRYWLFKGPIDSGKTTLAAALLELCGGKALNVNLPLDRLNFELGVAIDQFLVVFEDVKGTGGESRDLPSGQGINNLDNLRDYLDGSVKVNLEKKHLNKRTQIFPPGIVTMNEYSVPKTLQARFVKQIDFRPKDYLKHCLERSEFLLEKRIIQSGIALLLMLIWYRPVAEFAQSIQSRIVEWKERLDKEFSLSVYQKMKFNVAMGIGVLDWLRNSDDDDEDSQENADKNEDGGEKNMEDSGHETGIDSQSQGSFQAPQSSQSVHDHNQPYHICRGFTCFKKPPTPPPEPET
On to `O=[N+]([O-])c1cccc(/C=N/N2CCN(Cc3ccccc3)CC2)c1`, for which the inhibition was 16.1%. To `CN1CCOc2ccc(S(=O)(=O)NCCc3ccc(Cl)cc3)cc21` belongs 4.83%; to `CC(Oc1ccc(Br)cc1)C(=O)NCC(c1cccs1)N1CCOCC1` (stereo not drawn), 0.98%; to `O=C(NNc1ccc([N+](=O)[O-])cc1)C1C2CCCCC21` (stereo not drawn), 2.05%. Turning to `CC1CCN(S(=O)(=O)c2cccc(C(=O)N(Cc3ccccc3)c3ccccn3)c2)CC1`, the inhibition was 6.8%. To `CN(C)/C=C(\C#N)C(=O)Nc1ccc(F)cc1` belongs -1.08%; to `CN(C)/C=C(\C#N)C(=O)Nc1ccc(F)c(Cl)c1`, 14.7%. Consider `COc1ccc(C)cc1NC(=O)c1ccc2c(O)c(S(=O)(=O)c3ccccc3)c(=O)[nH]c2c1`, for which the inhibition was 13.8%.

For the compound `CC(C)(C)c1ccc(OCC(O)CSc2ncn[nH]2)cc1` (stereo not drawn), the inhibition is 3.06%. To `COc1ccc2c(c1)C(=O)CC(c1ccccc1F)O2` (stereo not drawn) belongs 15.3%; to `COc1ccc2c(c1)C(=O)c1ccccc1CO2`, 10.1%; to `O=C1C2C3C=CC(CO)(O3)C2C(=O)N1c1ccccc1-c1ccccc1` (stereo not drawn), 13.7%. To `CCN(CC)C(=O)c1c(-c2ccccc2)oc2ccc(O)cc12` belongs 13.9%; to `O=C(O)c1c(-c2ccccc2)oc2ccc(O)cc12`, 15%; to `CCn1c(=O)n(CC)c2cc([N+](=O)[O-])ccc21`, -2.72%. To `CCn1c(=O)n(CC)c2cc(S(N)(=O)=O)ccc21` belongs 3.97%; to `O=C(COc1ccccc1Cl)NCc1nc(-c2ccccc2)no1`, 10.2%; to `Cc1ccc(Nc2nc(N)c([N+](=O)[O-])c(N3CCOCC3)n2)cc1`, 9.48%.

For `COc1ccc(Nc2nc(N)c([N+](=O)[O-])c(N3CCOCC3)n2)cc1`, the inhibition was 10.9%. Under `Cc1cc(/C=C(\C#N)C(=O)O)c(C)n1C1CC1` stands 11.4%; under `O=C(N/N=C/c1ccc(OCc2ccc(F)cc2)cc1)c1ccccc1`, 1.09%. Consider `Cc1nn(CC(=O)N2CCC(N3CCCCC3)CC2)c(=O)c2c1sc1ccccc12`, for which the inhibition was 17.6%. Under `Cc1cccc(N2CCN(C(=O)Cn3nc(C)n4cccc4c3=O)CC2C)c1` (stereo not drawn) stands 8.5%; under `Cc1cc(C)c2c(=O)n(CC(=O)N3CCC(Cc4ccccc4)CC3)sc2n1`, 3.6%; under `CCOC(=O)C1CCCN(C(=O)Cn2sc3nc(C)cc(C)c3c2=O)C1` (stereo not drawn), 73.4%.

Turning to `CN1CCN(c2ccc(Cl)cc2NC(=O)c2ccc(=O)n(C)n2)CC1`, the inhibition is 22.8%. To `CC(C)c1ccc2[nH]c(O)c(N=NC(=O)c3cccc(S(=O)(=O)Nc4ccccc4Cl)c3)c2c1` belongs -4.52%; to `COc1ccccc1C(=O)NNC(=O)c1sccc1-n1cccc1`, 8.72%. Consider `CCN(CC)CCN1c2ccccc2Sc2ccccc21`, for which the inhibition is 34.5%. To `CN(C)CCCN1c2ccccc2Sc2ccccc21` belongs 33%; to `CCCCN(C(=O)c1ccc([N+](=O)[O-])o1)c1c(N)n(CC(C)C)c(=O)[nH]c1=O`, 20.2%.

As to `COc1cccc(-c2cc(C(=O)Nc3cc(C)on3)no2)c1`, the inhibition was 3.2%.

Take `Cc1ccc2oc(=O)c3cnn(CC(=O)NCCCOC(C)C)c3c2c1`: the inhibition was 5.01%. With `CCOC(=O)Cc1csc(NC(=O)c2ccc3c(c2)OCO3)n1`, the inhibition is -7.42%. To `NC1=NC(=O)/C(=C/c2cc(Br)c(O)c(Br)c2)S1` belongs 23.3%.

`COc1ccc(/C=C2\SC(c3ccc(C)cc3)=NC2=O)cc1OC`: the inhibition was 4.55%. As for `COc1cc(/C=C2\SC(c3ccc(C)cc3)=NC2=O)cc(OC)c1OC`, the inhibition was 14.7%. Under `COc1ccc(/C=C2/SC(c3ccc(C)cc3)=NC2=O)cc1OC` stands 7.06%; under `O=C(Nc1ccc(CN2CCOCC2)cc1)c1ccc(Br)o1`, 4.15%. To `CCCc1nn(-c2cc(Cl)ccc2OC)c2c1C(=O)CC(C)(C)C2` belongs 2.88%; to `CC(=O)N(c1ccc2oc(=O)sc2c1)S(=O)(=O)c1ccc(C(=O)O)cc1`, 23.9%; to `CC(C)C(=O)N(c1ccc2oc(=O)sc2c1)S(=O)(=O)c1ccccc1`, 25.6%. Under `CCCC(=O)N(c1ccc2oc(=O)sc2c1)S(=O)(=O)c1cccs1` stands 34.4%; under `CC(C)C(=O)N(c1ccc2oc(=O)sc2c1)S(=O)(=O)c1cccs1`, 22.8%. As for `Cc1ccsc1C(=O)OCC(=O)NCc1ccc2c(c1)OCO2`, the inhibition was 20.1%. To `O=C(O)C1CC=CCC1C(=O)N1CCCC1` (stereo not drawn) belongs -0.98%; to `O=C1NC(=O)/C(=C\c2ccsc2)N1`, 2.09%; to `COc1c(-c2ccc(O)c(O)c2)oc2cc(O)cc(O)c2c1=O`, 9.05%. Under `COCOc1cc(O)c2c(=O)c(OCOC)c(-c3ccc(OCOC)c(OCOC)c3)oc2c1` stands 7.99%; under `CCn1c(SCC(=O)Nc2nccs2)nnc1-c1ccc(S(=O)(=O)N2CCCCCC2)cc1`, -0.295%; under `Cc1ccc(S(=O)(=O)N2CCCC(C(=O)NCC3CCCO3)C2)cc1` (stereo not drawn), 3.23%. For the compound `O=S(=O)(c1ccc(Cl)cc1)N1CCCCCC1`, the inhibition was 20.7%.

As for `CC1CN(S(=O)(=O)c2ccccc2)C(C)CN1S(=O)(=O)c1ccccc1` (stereo not drawn), the inhibition was 8.4%. Under `CN1CCN(S(=O)(=O)c2ccc(Cl)cc2)CC1` stands 0.99%; under `Cc1ccc(S(=O)(=O)N2CCN(S(=O)(=O)c3ccccc3)C2)cc1`, 6.18%; under `CCCN(CCC)C(=O)Cc1coc2ccc3ccccc3c12`, 3.36%. Under `Cc1cc2cc(CNC(=O)Nc3ccccc3)ccc2n1C` stands 4.59%; under `O=C1NCCN/C1=C\C(=O)c1ccc(Cl)cc1`, 12.3%.

For `CCOc1ccc(NC(=O)COn2nnc3ccc(S(=O)(=O)N4CCOCC4)cc32)cc1`, the inhibition was 11.2%.

With `O=c1cc(-c2ccccc2[N+](=O)[O-])oc2ccccc12`, the inhibition was 1.45%. In the case of `CCOc1ccccc1-c1c2cc(O)c(=O)cc-2oc2cc(O)c(O)cc12`, the inhibition was 15.8%. To `COc1ccc(OC)c(-c2c3cc(O)c(=O)cc-3oc3cc(O)c(O)cc23)c1` belongs 73.4%; to `Cc1c2cc(O)c(=O)cc-2oc2cc(O)c(O)cc12`, 57.6%. On to `CCOc1ccccc1NC(=O)CSc1nnc(CNC(=O)c2cc(OC)c(OC)c(OC)c2)o1`, for which the inhibition is 5.49%. Under `COc1ccccc1CNC(c1ccccc1)c1ccccc1` stands 21.1%; under `COc1ccc(C2NC(c3ccc(OC)c(OC)c3OC)C(C)C(=O)C2C)c(OC)c1OC` (stereo not drawn), -0.23%; under `CCOC(=O)C(Sc1cc(C)nc(N)n1)C(C)=O` (stereo not drawn), 7.31%. To `CCc1c(C)nc(N)nc1Cl` belongs 10.9%; to `O=C1C=C(Nc2cccc(O)c2)CC(c2ccco2)C1` (stereo not drawn), 6.63%; to `O=C1C=C(Nc2ccc(Cl)cc2)CC(c2ccco2)C1` (stereo not drawn), 24.2%. To `COc1ccccc1-c1ocnc1C(=O)N1CCN(S(=O)(=O)c2ccc(NC(C)=O)cc2)CC1` belongs 4.74%. Consider `CCOC(=O)c1c(C)nc2ccccc2c1-c1ccccc1`, for which the inhibition is 5.96%. On to `CN(C)c1ccc(N/C=C/C(=O)C(C)(C)C)cc1`, for which the inhibition was 27.8%. Turning to `CN(C)c1ccc(N/C=C/C(=O)c2ccc(F)cc2)cc1`, the inhibition is 18.2%. Turning to `COc1ccc(N/C=C/C(=O)C(F)(F)F)cc1`, the inhibition was 9.63%. Under `O=C(/C=C/Nc1ccccc1)c1ccccc1` stands 10.3%. To `Cc1ccc(-c2nn(-c3ccccc3)cc2C(N)=O)o1` belongs 1%; to `COc1ccc(CN2CCN(C(=O)CCC(=O)Nc3nnc(C(F)(F)F)s3)CC2)cc1F`, 25.2%; to `CCn1c(C)nc2cc(C(=O)N/N=C(\C)c3ccc(N4CCOCC4)cc3)ccc21`, 9.23%.

As to `O=C1[C@H]2CCCC[C@H]2C(=O)N1CCCCN1CCN(c2nsc3ccccc23)CC1`, the inhibition was 11.2%.

For `Oc1c(CN2CCCC(C(F)(F)F)C2)cc(Cl)c2ccccc12` (stereo not drawn), the inhibition was 6.33%.

With `COc1ccc(CN2C(=O)CSCC2=O)cc1OC`, the inhibition is 23.5%. Turning to `CC1CCCN(S(=O)(=O)c2cnc[nH]2)C1` (stereo not drawn), the inhibition is 16.4%. Under `CC(=O)c1ccc([N+](=O)[O-])c(CS(=O)(=O)c2ccc(Cl)cc2)c1` stands 2.52%. Under `Cc1ccc(S(=O)(=O)Cc2ccc([N+](=O)[O-])cc2)cc1` stands 12.8%; under `C=CCNc1nc(-c2cc3ccccc3o2)cs1`, 16.7%. To `COc1ccc([C@@H]2CC=C(C(=O)O)[C@H](c3cccc(Cl)c3)N2S(=O)(=O)c2ccccc2C)cc1` belongs 20.5%. Consider `COc1cc(-c2cc(=O)c3c(O)cc(O)cc3o2)ccc1O`, for which the inhibition was 11.8%. `COc1ccc(-c2cc(=O)c3ccccc3o2)cc1`: the inhibition was 4.04%. For `COc1cc(-c2cc(=O)c3c(O)c(OC)c(OC)c(OC)c3o2)cc(OC)c1OC`, the inhibition was 1.45%. Consider `COc1ccc(-c2cc(=O)c3c(OC)c(OC)c(OC)c(OC)c3o2)cc1OC`, for which the inhibition is 8.13% and 2.63% and 16.4%.

As to `Nc1nnc(-c2cccc([N+](=O)[O-])c2)o1`, the inhibition was -0.81%. To `CCCCCCn1cc(C(=O)OCC)c(=O)c2cc(F)c(F)cc21` belongs 20.5%.

Regarding `CCC(C)C(NC(=O)C(N)CC(C)C)C(=O)NC(CCC(=O)OCc1ccccc1)C(N)=O` (stereo not drawn), the inhibition was -6.23%. To `CC(=O)Nc1ccc(NCc2cccs2)cc1` belongs 15.1%. Consider `O=C(O)c1cc(NCc2cccs2)ccc1N1CCOCC1`, for which the inhibition is 16.1%. To `O=C(O)c1ccc(NCc2cccs2)cc1` belongs 5.7%.

On to `COC(=O)c1cc(NCc2cccs2)ccc1N1CCOCC1`, for which the inhibition was 36.1%.

By inhibition is commonly meant the drop in the measured response relative to a control, in per cent.
